Experimental data as given in PubChem BioAssay AID1159580 (chemical genetic matrix, 2015).
Several values for one entry are separate records, joined by “and”; a condition that tells them apart may be missing. Equal entries are not always repeated. In all, about 5,500 compounds went through this assay and about 2,000 (36%) were called active. Not shown: some 18% with an inconclusive outcome. Cut-off read from the data, not from the text of the source: active = normalized growth mostly below about 0.91 (no sharp cut-off); inconclusive = no clear call, values can overlap the other calls; inactive = mostly above about 0.92. This is one part of the list.

Experiment: chemical genetic growth profiling, strain panel (AID 1159580);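 note: tested at 20 µM; growth read once vehicle control cultures reached saturation at 30 °C; 1 = growth at the plate median or of vehicle wells; lower values mean less growth of the strain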
Details: S. cerevisiae deletion strains, growth OD

Measured: normalized growth

C[C@H]1CC2C([C@@H](O)C[C@@]3(C)C2CC[C@]3(O)C(=O)CO)[C@@]2(C)C=CC(=O)C=C12 (stereo partly specified)
inactive: locus YAL013W, strain DEP1, stronger effect = lower value 0.994 | locus YAL021C, strain ccr4, stronger effect = lower value 1.01 | locus YAL026C, strain drs2, stronger effect = lower value 1.02 | locus YAL030W, strain snc1, stronger effect = lower value 1 | locus YBL061C, strain skt5, stronger effect = lower value 0.991 | locus YBR009C, strain hhf1, stronger effect = lower value 1.01 | locus YBR021W, strain FUR4, stronger effect = lower value 0.972 | locus YBR023C, strain chs3, stronger effect = lower value 1.01 | locus YBR171W, strain sec66, stronger effect = lower value 0.993 | locus YBR229C, strain ROT2, stronger effect = lower value 0.993 | locus YBR231C, strain swc5, stronger effect = lower value 0.977 | locus YBR279W, strain paf1, stronger effect = lower value 1.01 | locus YCL011C, strain gbp2, stronger effect = lower value 1.03 | locus YCL016C, strain dcc1, stronger effect = lower value 1.01 | locus YCL029C, strain bik1, stronger effect = lower value 1.03 | locus YCL061C, strain MRC1, stronger effect = lower value 0.999 | locus YCL069W, strain vba3, stronger effect = lower value 0.993 | locus YCR088W, strain abp1, stronger effect = lower value 1 | locus YDL005C, strain med2, stronger effect = lower value 0.987 | locus YDL035C, strain GPR1, stronger effect = lower value 0.993 | locus YDL040C, strain nat1, stronger effect = lower value 1 | locus YDL074C, strain BRE1, stronger effect = lower value 1.02 | locus YDL101C, strain DUN1, stronger effect = lower value 1.01 | locus YDL134C, strain PPH21, stronger effect = lower value 0.996 | locus YDL185W, strain tfp1, stronger effect = lower value 1.01 | locus YDL192W, strain arf1, stronger effect = lower value 1.01 | locus YDR001C, strain nth1, stronger effect = lower value 1 | locus YDR069C, strain doa4, stronger effect = lower value 0.994 | locus YDR101C, strain arx1, stronger effect = lower value 1.02 | locus YDR137W, strain rgp1, stronger effect = lower value 0.993 | locus YDR150W, strain NUM1, stronger effect = lower value 0.988 | locus YDR159W, strain sac3, stronger effect = lower value 1.01 | locus YDR162C, strain NBP2, stronger effect = lower value 0.995 | locus YDR195W, strain ref2 0.934 | locus YDR297W, strain sur2, stronger effect = lower value 0.987 | locus YDR318W, strain mcm21, stronger effect = lower value 1.03 | locus YDR334W, strain swr1, stronger effect = lower value 0.997 | locus YDR335W, strain msn5, stronger effect = lower value 1 | locus YDR388W, stronger effect = lower value 1.02 | locus YDR392W, strain spt3, stronger effect = lower value 1.02 | locus YDR502C, strain sam2, stronger effect = lower value 1.01 | locus YEL003W, strain gim4, stronger effect = lower value 0.984 | locus YEL037C, strain rad23, stronger effect = lower value 1 | locus YEL061C, strain CIN8 (second series), stronger effect = lower value 1.01 | locus YEL061C, strain CIN8, stronger effect = lower value 0.993 | locus YER015W, strain faa2, stronger effect = lower value 1.01 | locus YER016W, strain bim1, stronger effect = lower value 1 | locus YER110C, stronger effect = lower value 1.01 | locus YER111C, strain swi4, stronger effect = lower value 1 | locus YER155C, strain BEM2 (second series), stronger effect = lower value 0.989 | locus YER155C, strain BEM2, stronger effect = lower value 0.996 | locus YER167W, strain BCK2, stronger effect = lower value 0.996 | locus YFR010W, strain ubp6, stronger effect = lower value 0.982 | locus YGL078C, strain dbp3, stronger effect = lower value 1.02 | locus YGL086W, strain mad1, stronger effect = lower value 0.999 | locus YGL167C, strain pmr1, stronger effect = lower value 0.988 | locus YGL173C, strain kem1, stronger effect = lower value 0.986 | locus YGL227W, strain vid30, stronger effect = lower value 0.992 | locus YGL240W, strain doc1, stronger effect = lower value 0.972 | locus YGL248W, strain PDE1, stronger effect = lower value 1 | locus YGL253W, strain hxk2, stronger effect = lower value 0.997 | locus YGR078C, strain PAC10, stronger effect = lower value 0.984 | locus YGR135W, strain pre9, stronger effect = lower value 1.04 | locus YGR229C, strain SMI1, stronger effect = lower value 0.986 | locus YGR252W, strain gcn5, stronger effect = lower value 0.947 | locus YHR013C, strain ard1, stronger effect = lower value 0.997 | locus YHR027C, strain rpn1, stronger effect = lower value 1 | locus YHR030C, strain SLT2, stronger effect = lower value 0.994 and 1.07 | locus YHR079C, strain IRE1 (second series), stronger effect = lower value 1.02 | locus YHR079C, strain IRE1, stronger effect = lower value 1.07 | locus YHR094C, strain hxt1, stronger effect = lower value 1.02 | locus YHR129C, strain ARP1, stronger effect = lower value 1 | locus YHR142W, strain chs7, stronger effect = lower value 0.997 | locus YHR200W, strain rpn10, stronger effect = lower value 1.01 | locus YIL066C, strain RNR3, stronger effect = lower value 1 | locus YIL073C, strain SPO22, stronger effect = lower value 1.01 | locus YIL125W, strain kgd1, stronger effect = lower value 1 | locus YIR030C, strain dcg1, stronger effect = lower value 1.02 | locus YJL092W, strain hpr5, stronger effect = lower value 0.989 | locus YJL095W, strain BCK1 (second series), stronger effect = lower value 0.997 | locus YJL095W, strain BCK1, stronger effect = lower value 1.03 | locus YJL115W, strain asf1, stronger effect = lower value 1 | locus YJL129C, strain trk1, stronger effect = lower value 0.987 | locus YJL134W, strain LCB3, stronger effect = lower value 1 | locus YJL154C, strain vps35, stronger effect = lower value 1.01 | locus YJL164C, strain tpk1, stronger effect = lower value 1.01 | locus YJL166W, strain qcr8, stronger effect = lower value 0.97 | locus YJL168C, strain set2, stronger effect = lower value 1.01 | locus YJL187C, strain SWE1 (second series), stronger effect = lower value 1.01 | locus YJR043C, strain POL32, stronger effect = lower value 1.01 | locus YJR066W, strain TOR1, stronger effect = lower value 1.02
